Test [1] is described as follows: qHTS assay for identifying genotoxic compounds that show differential cytotoxicity against isogenic chicken DT40 cell lines with known DNA damage response pathways - wild type cell line (AID 743012). Further: nearly all actives have a fitted effect of over 60% in size. Further: potency means the concentration at half of the fitted maximal effect. The procedure, abridged: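 Viability by ATP luminescence (CellTiter-Glo, 30 min RT) after 40 h compound treatment at 37 C/5% CO2, using 300 parental DNA repair-proficient DT40 cells per well.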

The nature of test [2]: qHTS assay for identifying genotoxic compounds that show differential cytotoxicity against isogenic chicken DT40 cell lines with known DNA damage response pathways - Rev3 mutant cell line (AID 743014). Further: nearly all actives have a fitted effect of over 55% in size. Further: potency means the concentration at half of the fitted maximal effect.
Test [3] is described as follows: qHTS assay to identify small molecule antagonists of the androgen receptor (AR) signaling pathway - cell viability counter screen (AID 743033; further: nearly all actives have a fitted effect of over 45% in size).
Test [4] in a line: qHTS assay to identify small molecule antagonists of the androgen receptor (AR) signaling pathway using the MDA cell line - cell viability counter screen (AID 743041; further: nearly all actives have a fitted effect of over 45% in size). The procedure, abridged: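 Using the breast carcinoma line MDA-kb2 AR-luc, test chemicals were co-incubated with R1881 for 16 h; CellTiter-Fluor reagent, added at 15.5 h, provided a fluorescence measure of live cells.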

The nature of test [5]: qHTS assay to identify small molecule antagonists of the thyroid receptor (TR) signaling pathway - cell viability counter screen (AID 743064). Further: nearly all actives have a fitted effect of over 50% in size. Further: potency means the concentration at half of the fitted maximal effect. The method, boiled down:
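Plate GH3.TRE-Luc cells; incubate 4 h at 37 °C; add compound, then T3 to 1 nM final; incubate 23.5 h; add CellTiter-Fluor; incubate 30 min at 37 °C, 5% CO2; read fluorescence.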

A short description of test [6]: qHTS assay to identify small molecule antagonists of the thyroid receptor (TR) signaling pathway (AID 743065). Further: nearly all actives have a fitted effect of over 55% in size. Further: potency means the concentration at half of the fitted maximal effect. The method, boiled down:
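Antagonism measured as loss of luciferase signal in GH3 cells stably carrying a TRE-luciferase reporter, co-treated with compound and T3 (1 nM final) for 23.5 h at 37 C. Viability was read in the same well by CellTiter-Fluor.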

Test [7] has as its system thyroid hormone receptor (rat, GH3 cells). The test is described as follows: qHTS assay to identify small molecule agonists of the thyroid receptor (TR) signaling pathway (AID 743066; calls by dose curve).
Test [8] can be described thus: qHTS assay to identify small molecule antagonists of the estrogen receptor alpha (ER-alpha) signaling pathway - cell viability counter screen (AID 743074; calls by dose curve; further: nearly all actives have a fitted effect of over 45% in size).
Test [9] in a line: qHTS assay to identify small molecule antagonists of the estrogen receptor alpha (ER-alpha) signaling pathway using the BG1 cell line - cell viability counter screen (AID 743081).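 Further: compound given together with 17beta-estradiol as the ER stimulus; series mostly up to about 70 µM; nearly all actives have a fitted effect of over 45% in size.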
Another test deals with Aromatase (Homo sapiens) (UniProt P11511). The test can be described thus: qHTS assay to identify aromatase inhibitors (AID 743083). Further: series mostly up to about 70 µM; nearly all actives have a fitted effect of over 55% in size.
Test [10] can be described thus: qHTS assay for identifying genotoxic compounds that show differential cytotoxicity against isogenic chicken DT40 cell lines with known DNA damage response pathways - Rad54/Ku70 mutant cell line (AID 743015). Further: nearly all actives have a fitted effect of over 60% in size. Further: potency means the concentration at half of the fitted maximal effect.
In test [11] the target is Estrogen receptor (Homo sapiens) (UniProt P03372). The test can be described thus: qHTS assay to identify small molecule antagonists of the estrogen receptor alpha (ER-alpha) signaling pathway (AID 743069; active means well fitted curve in the direction sought with a large enough effect in the signal ratio in the repeat runs, not every such curve was filed as active; inconclusive means weak or mixed curves, or effect the other way; inactive means no such curve, though single readings can be large or run the other way; the % refers to the signal ratio; further: potency means the concentration at half of the fitted maximal effect). The procedure, abridged: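 Fluorescence intensity from a beta-lactamase FRET substrate served as the read-out. Cells: HEK293 with stably integrated ER-alpha-UAS-bla reporter. Agonist 17beta-estradiol was co-added with compounds; incubation 18 hr at 37C, substrate 2 hr at room temperature.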

For test [12] the target is unchanged. The test can be described thus: qHTS assay to identify small molecule agonists of the estrogen receptor alpha (ER-alpha) signaling pathway (AID 743075; calls by dose curve; further: potency means the concentration at half of the fitted maximal effect).
Test [13] has the same target. The test is described as follows: qHTS assay to identify small molecule agonists of the estrogen receptor alpha (ER-alpha) signaling pathway using the BG1 cell line (AID 743079). Further: nearly all actives have a fitted effect of over 20% in size. Further: potency means the concentration at half of the fitted maximal effect.
A short description of test [14]: qHTS assay to identify small molecule antagonists of the estrogen receptor alpha (ER-alpha) signaling pathway using the BG1 cell line (AID 743080; calls by dose curve;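 further: BG1 cells stimulated with 17beta-estradiol alongside compound; series mostly up to about 70 µM; nearly all actives have a fitted effect of over 25% in size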). The method, boiled down:
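Readout is ONE-Glo luminescence, taken 30 min at room temperature after reagent addition, preceded by a CellTiter-Fluor viability read; BG1-Luc-4E2 cells had received compound and 17beta-estradiol for 21.5 h at 37 C.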

Test [15] deals with Androgen receptor (Homo sapiens) (UniProt P10275). The test is described as follows: qHTS assay to identify small molecule antagonists of the androgen receptor (AR) signaling pathway (AID 743035; active means well fitted inhibition curve with a large enough effect in the signal ratio in the repeat runs, not every such curve was filed as active; inconclusive means weak or mixed curves, or effect the other way; inactive means no such curve, though single readings can be large or run the other way; the % refers to the signal ratio). The method, boiled down:
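Antagonist mode: AR-bla HEK293 cells co-treated with test compounds and agonist R1881 for 16 h at 37C, 5% CO2. Beta-lactamase activity read as FRET fluorescence after 2 h room-temperature substrate loading.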

For test [16] the target is unchanged. The test can be described thus: qHTS assay to identify small molecule agonists of the androgen receptor (AR) signaling pathway (AID 743036; active means well fitted activation curve with a large enough effect in the signal ratio in the repeat runs, with a control signal flat, not every such curve was filed as active; inconclusive means weak or mixed curves, or effect the other way; inactive means no such curve, though single readings can be large or run the other way; the % refers to the signal ratio). The procedure, abridged:
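Reporter line: GeneBLAzer AR-UAS-bla-GripTite (HEK293). Steps: plate cells, 4 h rest, add compounds, 16 h at 37C, add LiveBLAzer B/G substrate, 2 h at RT, read fluorescence.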

Test [17] has the same target. The test is described as follows: qHTS assay to identify small molecule agonists of the androgen receptor (AR) signaling pathway using the MDA cell line (AID 743040; further: nearly all actives have a fitted effect of over 20% in size). The procedure, abridged: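 Stable MMTV-luciferase reporter in MDA-kb2 cells; note the promoter carries GR as well as AR response elements. 16 h compound treatment, 37C, 0% CO2; ONE-Glo luminescence endpoint.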

Test [18] has the same target. The test is described as follows: qHTS assay to identify small molecule antagonists of the androgen receptor (AR) signaling pathway using the MDA cell line (AID 743042; further: nearly all actives have a fitted effect of over 55% in size). The procedure, abridged: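 Antagonist mode: compounds plus R1881 agonist added to MDA-kb2 AR-luc cells, incubated 16 h at 37C. Luciferase reporter luminescence quantified, with multiplexed CellTiter-Fluor readout for cell viability.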

Unmarked numbers belong to inactive results. Active and inactive are the calls of the source. Unless noted, the call rests on the fitted dose curve; in most records, active means well fitted curve in the direction sought with a large enough effect in the repeat runs; inconclusive means weak or mixed curves; inactive means no such curve, though single readings can be large; an effect the other way counts as inactive or inconclusive.

Sequence of Aromatase (Homo sapiens) (P11511 whole entry, looked up): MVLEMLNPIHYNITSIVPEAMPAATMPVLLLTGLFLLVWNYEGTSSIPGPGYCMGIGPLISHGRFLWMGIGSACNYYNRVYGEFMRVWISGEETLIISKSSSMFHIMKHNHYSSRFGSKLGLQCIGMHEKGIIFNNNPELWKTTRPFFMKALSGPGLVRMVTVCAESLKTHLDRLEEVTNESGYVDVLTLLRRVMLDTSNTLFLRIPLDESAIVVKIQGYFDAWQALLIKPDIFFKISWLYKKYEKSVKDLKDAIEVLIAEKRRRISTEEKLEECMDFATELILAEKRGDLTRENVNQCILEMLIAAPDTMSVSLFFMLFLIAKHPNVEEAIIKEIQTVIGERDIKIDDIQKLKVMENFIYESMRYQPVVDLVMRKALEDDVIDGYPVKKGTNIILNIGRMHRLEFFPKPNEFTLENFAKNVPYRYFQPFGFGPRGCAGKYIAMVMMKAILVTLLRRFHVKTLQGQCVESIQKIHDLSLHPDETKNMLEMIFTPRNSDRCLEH
Sequence of Estrogen receptor (Homo sapiens) (P03372 whole entry, looked up): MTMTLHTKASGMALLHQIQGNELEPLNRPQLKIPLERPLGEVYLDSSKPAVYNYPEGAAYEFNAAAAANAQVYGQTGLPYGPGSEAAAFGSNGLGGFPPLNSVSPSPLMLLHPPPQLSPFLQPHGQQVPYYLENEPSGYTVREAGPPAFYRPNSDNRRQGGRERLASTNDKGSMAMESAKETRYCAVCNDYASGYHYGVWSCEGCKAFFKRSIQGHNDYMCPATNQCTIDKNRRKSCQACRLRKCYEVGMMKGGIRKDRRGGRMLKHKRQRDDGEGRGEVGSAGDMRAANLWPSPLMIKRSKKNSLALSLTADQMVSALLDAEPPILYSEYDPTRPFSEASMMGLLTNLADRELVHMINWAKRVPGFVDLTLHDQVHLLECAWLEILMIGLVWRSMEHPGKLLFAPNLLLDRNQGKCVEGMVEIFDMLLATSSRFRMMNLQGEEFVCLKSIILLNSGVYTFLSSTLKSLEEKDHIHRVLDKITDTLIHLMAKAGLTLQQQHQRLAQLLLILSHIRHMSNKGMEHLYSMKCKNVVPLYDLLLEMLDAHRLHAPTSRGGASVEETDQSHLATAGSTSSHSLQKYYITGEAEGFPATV
Sequence of Androgen receptor (Homo sapiens) (P10275 whole entry, looked up): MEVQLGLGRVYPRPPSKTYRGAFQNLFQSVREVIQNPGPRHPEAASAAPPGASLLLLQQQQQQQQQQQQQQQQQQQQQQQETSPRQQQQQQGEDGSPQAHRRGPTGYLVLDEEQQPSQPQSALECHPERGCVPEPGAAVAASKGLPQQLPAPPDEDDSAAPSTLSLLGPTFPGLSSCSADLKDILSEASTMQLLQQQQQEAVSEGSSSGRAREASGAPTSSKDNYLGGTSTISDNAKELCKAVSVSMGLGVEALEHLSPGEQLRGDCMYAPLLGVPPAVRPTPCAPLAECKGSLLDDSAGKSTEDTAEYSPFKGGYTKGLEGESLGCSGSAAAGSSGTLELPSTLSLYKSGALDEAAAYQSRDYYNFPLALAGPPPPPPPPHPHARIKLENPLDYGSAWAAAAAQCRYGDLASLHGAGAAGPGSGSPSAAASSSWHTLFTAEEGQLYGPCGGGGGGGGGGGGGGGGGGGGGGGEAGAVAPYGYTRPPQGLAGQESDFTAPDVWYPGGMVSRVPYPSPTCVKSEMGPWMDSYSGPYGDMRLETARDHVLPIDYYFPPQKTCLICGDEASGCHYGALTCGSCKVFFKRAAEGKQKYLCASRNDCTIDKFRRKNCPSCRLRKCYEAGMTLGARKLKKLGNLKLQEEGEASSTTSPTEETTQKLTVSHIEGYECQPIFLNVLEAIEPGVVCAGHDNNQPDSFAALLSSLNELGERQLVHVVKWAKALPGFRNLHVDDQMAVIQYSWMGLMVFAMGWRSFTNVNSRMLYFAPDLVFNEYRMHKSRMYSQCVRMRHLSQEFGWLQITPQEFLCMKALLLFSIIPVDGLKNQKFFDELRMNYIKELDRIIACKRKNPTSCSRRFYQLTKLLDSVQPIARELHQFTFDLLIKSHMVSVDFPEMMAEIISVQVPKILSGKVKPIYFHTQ

As to `CCCCCCCCCCC1CO1` (stereo not drawn), the Potency is 61.1 µM (active) in test [1] and 68.6 µM (active) in [2]. The outcome in test [3], in test [8] and in [9] was inactive. For the same compound, the Potency entry (in test [4]; in [5]; in [6]; in test [7]; with Aromatase (Homo sapiens)) was “inactive” throughout.

Turning to `CC(C)[N+](C)(C)CC(O)COc1cccc2ccccc12` (stereo not drawn), the Potency entry in test [1], in test [2], in test [10], in [4], in test [5] and in test [6] was “inactive” throughout. For the same compound, the Potency result (in test [7]; in [11]; in [12]; in test [13]; in [14]; with Aromatase (Homo sapiens)) was “inactive” in each case. The result in test [3], in test [8] and in test [9] was inactive.

On to `C=C(C)C(=O)OCCCCCCCCCCCCCCCCCC`, for which the Potency entry in [1], in [2], in test [10], in [4], in test [5] and in test [6] was “inactive” throughout. Also, the Potency entry (in test [7]; in [11]; in test [12]; in test [14]; in the test with Aromatase (Homo sapiens)) was “inactive” throughout. In addition, the compound was classed as inactive in test [3] and in test [9].

`O=Cc1ccccc1[N+](=O)[O-]`: the call in test [3], in [8] and in test [9] was inactive. Further, the Potency result in test [6], in [7], in [11], in test [12], in test [13] and in test [14] was “inactive” in each case. Also, in the test with Aromatase (Homo sapiens), the Potency entry is “inactive”.

Turning to `O=C(O)c1ccc[n+]([O-])c1`, the Potency result in [1], in test [10], in [15], in test [17], in test [4] and in test [5] was “inactive” in each case. Further, the Potency result in test [6], in test [7], in [11], in test [12], in test [13] and in test [14] was “inactive” each time. Further, the Potency entry in the test with Aromatase (Homo sapiens) was “inactive”. In addition, the compound was classed as inactive in [3], in [16], in [18], in [8] and in [9].

As for `COC(=O)c1ccc(C(=O)OC)c(C(=O)OC)c1`, the Potency entry in test [1], in [2], in [10], in test [4], in [5] and in test [6] was “inactive” throughout. The Potency entry (in test [7]; in [11]; in test [12]; in test [13]; in test [14]; with Aromatase (Homo sapiens)) was “inactive” throughout. The result in test [3], in test [8] and in test [9] was inactive.

On to `N#CCN(CC#N)CCN(CC#N)CC#N`, for which the Potency result in [1], in test [2], in test [10], in test [4], in test [5] and in test [6] was “inactive” each time. Further, the Potency result in [7] was “inactive”. For the same compound, the outcome in test [3], in test [8] and in [9] was inactive.

`CC(C)(O)c1ccccc1`: the Potency result in test [1], in [2], in [10], in [4], in test [5] and in test [6] was “inactive” in each case. For the same compound, the Potency entry (in [7]; in test [11]; in test [12]; in test [13]; in test [14]; with Aromatase (Homo sapiens)) was “inactive” in each case. The compound was called inactive in test [3], in [8] and in [9].

In the case of `c1cc(CN2CCCCC2)cc(OCCCNc2nc3ccccc3s2)c1`, the Potency was 13.3 µM (active) in test [1]; 29.8 µM (active) in test [2]; 23.7 µM (active) in test [10]; 11.9 µM (active) in test [5]; 23.7 µM (active) in [6]. In addition, the result in test [3] and in test [9] was inactive. The Potency result in test [4], in [11] and in test [12] was “inactive” each time.

With `C(=C(c1ccccc1)c1ccccc1)c1ccccc1`, the Potency result in [1], in test [4], in [5], in test [6], in test [7] and in test [14] was “inactive” in each case. In addition, the Potency entry with Aromatase (Homo sapiens) was “inactive”. Also, the call in [3], in [8] and in [9] was inactive. Also, the Potency was 54.9 µM [inconclusive] (active) in [11], 7.76 µM [inconclusive] (active) in test [12] and 2.43 µM (active) in [13].

`Nc1[nH]c(=O)ncc1F`: the Potency entry in test [1], in test [2], in [10], in [4], in [11] and in test [12] was “inactive” in each case. For the same compound, the Potency entry (in test [13]; in [14]; in the test with Aromatase (Homo sapiens)) was “inactive” throughout. The compound was classed as inactive in [3], in [8] and in [9].

Consider `CCCCOCC(C)OCC(C)O` (stereo not drawn), for which the Potency entry in test [1], in test [2], in [10], in test [6], in [7] and in test [11] was “inactive” in each case. In addition, the Potency result (in test [12]; in test [13]; in test [14]; with Aromatase (Homo sapiens)) was “inactive” in each case. Also, the compound was classed as inactive in [3], in [8] and in test [9].

Regarding `C=CC(=O)OCCCCCC`, the Potency result in test [1], in [2], in [10], in test [4], in test [5] and in [6] was “inactive” each time. Besides, the Potency result (in test [7]; in the test with Aromatase (Homo sapiens)) was “inactive” in each case. Also, the result in test [3], in test [8] and in [9] was inactive.

As for `NC1CCN(c2cccc(Cl)n2)CC1`, the call in [3], in [16], in [18] and in test [8] was inactive. For the same compound, the Potency result (in test [15]; in test [17]; in test [4]; in test [7]; with Aromatase (Homo sapiens)) was “inactive” throughout.

Regarding `COc1cc(C)cc(O)c1`, the Potency entry in test [1], in test [2], in test [10], in test [4], in [5] and in test [6] was “inactive” throughout. In addition, the Potency result (in [7]; in the test with Aromatase (Homo sapiens)) was “inactive” in each case. For the same compound, the call in test [3], in test [8] and in test [9] was inactive.

With `c1ccc(CCCc2ccccn2)cc1`, the Potency result in test [1], in test [2], in test [10], in [4], in test [6] and in test [7] was “inactive” throughout. Further, the Potency result (in [11]; in test [12]; with Aromatase (Homo sapiens)) was “inactive” each time. For the same compound, the compound was classed as inactive in [3], in test [8] and in test [9].

For the compound `O=[N+]([O-])c1ccc(CCO)cc1`, the Potency entry in [2], in test [10], in [4], in test [6], in test [7] and in [11] was “inactive” throughout. Moreover, the Potency entry (in [12]; in test [13]; in test [14]; in the test with Aromatase (Homo sapiens)) was “inactive” in each case. For the same compound, the result in test [3], in test [8] and in [9] was inactive.

For `Cc1cc(C)c(NC(=O)CN(CC(=O)O)CC(=O)O)c(C)c1Br`, the Potency entry in test [1], in test [2], in [10], in test [4], in [6] and in [7] was “inactive” each time. Besides, the Potency entry with Aromatase (Homo sapiens) was “inactive”. Also, the call in test [3], in test [8] and in test [9] was inactive.

Turning to `N[C@@H](CS)C(=O)O`, the Potency entry in test [1], in test [2], in [10], in [4], in test [5] and in [6] was “inactive” throughout. Further, the Potency result (in [7]; with Aromatase (Homo sapiens)) was “inactive” each time. The compound was called inactive in [3], in test [8] and in test [9].

Take `Cc1ccccc1Br`: the Potency entry (in [1]; in test [2]; in test [10]; in test [4]; in the test with Aromatase (Homo sapiens)) was “inactive” in each case. Also, the compound was classed as inactive in [3], in test [8] and in test [9].

For the compound `CC/C=C\C#N`, the Potency result in test [2], in test [10], in [4], in [5], in test [6] and in test [7] was “inactive” in each case. For the same compound, the Potency entry (in test [11]; in test [12]; in test [13]; in test [14]; with Aromatase (Homo sapiens)) was “inactive” in each case. The outcome in [3], in test [8] and in [9] was inactive.

The record behind these values is PubChem BioAssay (Tox21).
